Measured values published in PubChem BioAssay AID1159580 (chemical genetic matrix, 2015).
Several values for one entry are separate records, joined by “and”; a condition that tells them apart may be missing. Equal entries are not always repeated. About 2,000 (36%) of roughly 5,500 compounds were called active. Another 18% or so got no clear call; they are omitted. Rule as the data show it: active = normalized growth mostly below about 0.91 (no sharp cut-off); inconclusive = no clear call, values can overlap the other calls; inactive = mostly above about 0.92. Some of the results follow.

Assay: chemical genetic growth profiling, strain panel (AID 1159580);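 also: tested at 20 µM; growth read once vehicle control cultures reached saturation at 30 °C; 1 = growth at the plate median or of vehicle wells; lower values mean less growth of the strain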
Conditions: S. cerevisiae deletion strains, growth OD

Measured: normalized growth

NC(=O)N/N=C\c1ccc([N+](=O)[O-])o1
inactive: locus YAL021C, strain ccr4, active compounds read low 0.987 | locus YAL026C, strain drs2, active compounds read low 0.988 | locus YAL030W, strain snc1, active compounds read low 1 | locus YBL061C, strain skt5, active compounds read low 0.997 | locus YBR009C, strain hhf1, active compounds read low 0.978 | locus YBR021W, strain FUR4, active compounds read low 1.02 | locus YBR023C, strain chs3, active compounds read low 0.996 | locus YBR171W, strain sec66, active compounds read low 1.01 | locus YBR229C, strain ROT2, active compounds read low 0.997 | locus YBR231C, strain swc5, active compounds read low 0.993 | locus YBR279W, strain paf1, active compounds read low 0.995 | locus YCL011C, strain gbp2, active compounds read low 0.986 | locus YCL016C, strain dcc1, active compounds read low 0.992 | locus YCL029C, strain bik1, active compounds read low 0.99 | locus YCL061C, strain MRC1, active compounds read low 1.01 | locus YCL069W, strain vba3, active compounds read low 1 | locus YCR088W, strain abp1, active compounds read low 0.972 | locus YDL005C, strain med2, active compounds read low 0.989 | locus YDL035C, strain GPR1, active compounds read low 1.01 | locus YDL040C, strain nat1, active compounds read low 0.995 | locus YDL074C, strain BRE1, active compounds read low 1.08 | locus YDL101C, strain DUN1, active compounds read low 0.993 | locus YDL134C, strain PPH21, active compounds read low 1 | locus YDL185W, strain tfp1, active compounds read low 0.963 | locus YDL192W, strain arf1, active compounds read low 0.99 | locus YDR001C, strain nth1, active compounds read low 0.991 | locus YDR069C, strain doa4, active compounds read low 0.975 | locus YDR101C, strain arx1, active compounds read low 0.977 | locus YDR137W, strain rgp1, active compounds read low 1.04 | locus YDR159W, strain sac3, active compounds read low 0.993 | locus YDR162C, strain NBP2, active compounds read low 1.01 | locus YDR195W, strain ref2 0.967 | locus YDR297W, strain sur2, active compounds read low 0.991 | locus YDR318W, strain mcm21, active compounds read low 0.983 | locus YDR334W, strain swr1, active compounds read low 0.992 | locus YDR335W, strain msn5, active compounds read low 0.999 | locus YDR388W, active compounds read low 0.984 | locus YDR392W, strain spt3, active compounds read low 0.925 | locus YDR502C, strain sam2, active compounds read low 0.978 | locus YEL003W, strain gim4, active compounds read low 1 | locus YEL037C, strain rad23, active compounds read low 1 | locus YEL061C, strain CIN8 (second series), active compounds read low 1 | locus YEL061C, strain CIN8, active compounds read low 1.02 | locus YER015W, strain faa2, active compounds read low 0.962 | locus YER016W, strain bim1, active compounds read low 0.968 | locus YER110C, active compounds read low 0.966 | locus YER111C, strain swi4, active compounds read low 1.01 | locus YER155C, strain BEM2 (second series), active compounds read low 0.962 | locus YER155C, strain BEM2, active compounds read low 0.994 | locus YER167W, strain BCK2, active compounds read low 1 | locus YFR010W, strain ubp6, active compounds read low 0.985 | locus YGL078C, strain dbp3, active compounds read low 0.995 | locus YGL086W, strain mad1, active compounds read low 0.971 | locus YGL167C, strain pmr1, active compounds read low 0.994 | locus YGL173C, strain kem1, active compounds read low 1.01 | locus YGL227W, strain vid30, active compounds read low 1.01 | locus YGL240W, strain doc1, active compounds read low 0.952 | locus YGL248W, strain PDE1, active compounds read low 0.999 | locus YGL253W, strain hxk2, active compounds read low 1.01 | locus YGR135W, strain pre9, active compounds read low 0.989 | locus YGR229C, strain SMI1, active compounds read low 1.07 | locus YGR252W, strain gcn5, active compounds read low 0.951 | locus YHR013C, strain ard1, active compounds read low 1.01 | locus YHR027C, strain rpn1, active compounds read low 0.988 | locus YHR030C, strain SLT2, active compounds read low 0.992 and 0.97 | locus YHR079C, strain IRE1 (second series), active compounds read low 0.978 | locus YHR079C, strain IRE1, active compounds read low 0.96 | locus YHR094C, strain hxt1, active compounds read low 0.982 | locus YHR129C, strain ARP1, active compounds read low 0.999 | locus YHR142W, strain chs7, active compounds read low 1.02 | locus YHR200W, strain rpn10, active compounds read low 0.989 | locus YIL066C, strain RNR3, active compounds read low 1.01 | locus YIL073C, strain SPO22, active compounds read low 0.975 | locus YIL125W, strain kgd1, active compounds read low 0.983 | locus YIR030C, strain dcg1, active compounds read low 0.989 | locus YJL092W, strain hpr5, active compounds read low 0.997 | locus YJL095W, strain BCK1 (second series), active compounds read low 0.992 | locus YJL095W, strain BCK1, active compounds read low 0.985 and 0.968 | locus YJL115W, strain asf1, active compounds read low 1.02 | locus YJL129C, strain trk1, active compounds read low 1.05 | locus YJL134W, strain LCB3, active compounds read low 1 | locus YJL154C, strain vps35, active compounds read low 0.992 | locus YJL164C, strain tpk1, active compounds read low 0.966 | locus YJL166W, strain qcr8, active compounds read low 0.984 | locus YJL168C, strain set2, active compounds read low 0.979 | locus YJL187C, strain SWE1 (second series), active compounds read low 0.998 | locus YJL187C, strain SWE1, active compounds read low 0.996 | locus YJR043C, strain POL32, active compounds read low 0.977
